Reference: PubChem BioAssay (Tox21)
Inconclusive results are not listed. The source made the active and inactive calls. Unless noted, calls come from the whole dose curve; as a rule, active = well fitted curve in the direction sought with a large enough effect in the repeat runs; inconclusive = weak or mixed curves; inactive = no such curve, though single readings can be large; an effect the other way counts as inactive or inconclusive.

Columns and labels:
[1] = qHTS assay to identify small molecule antagonists of the glucocorticoid receptor (GR) signaling pathway - cell viability counter screen (AID 720693); note: nearly all actives have a fitted effect of over 55% in size; note: potency is the fitted concentration of half-maximal effect
[2] = qHTS assay for identifying genotoxic compounds that show differential cytotoxicity against isogenic chicken DT40 cell lines with known DNA damage response pathways - wild type cell line (AID 743012); note: nearly all actives have a fitted effect of over 60% in size; note: potency is the fitted concentration of half-maximal effect
In short: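 Using parental DT40 (300 cells/well), compounds delivered in DMSO incubate 40 h at 37 C/5% CO2. CellTiter-Glo reagent then stands 30 min at room temperature, and luminescence gives cell viability.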

[3] = qHTS assay for identifying genotoxic compounds that show differential cytotoxicity against isogenic chicken DT40 cell lines with known DNA damage response pathways - Rad54/Ku70 mutant cell line (AID 743015); note: nearly all actives have a fitted effect of over 60% in size; note: potency is the fitted concentration of half-maximal effect
[4] = qHTS assay to identify small molecule antagonists of the androgen receptor (AR) signaling pathway - cell viability counter screen (AID 743033; note: nearly all actives have a fitted effect of over 45% in size)
[5] = qHTS assay to identify small molecule antagonists of the androgen receptor (AR) signaling pathway using the MDA cell line - cell viability counter screen (AID 743041; note: nearly all actives have a fitted effect of over 45% in size; note: potency is the fitted concentration of half-maximal effect)
In short: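 Cells were plated at 3,000 per well and left 5 h. Compounds in DMSO were then pinned in, followed by R1881. After 16 h at 37C, CellTiter-Fluor fluorescence gave viability.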

[6] = qHTS assay to identify small molecule antagonists of the thyroid receptor (TR) signaling pathway - cell viability counter screen (AID 743064); note: nearly all actives have a fitted effect of over 50% in size; note: potency is the fitted concentration of half-maximal effect
In short: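 GH3.TRE-Luc rat pituitary cells dosed after 4 hr plating, co-stimulated with T3 at 1 nM final, incubated 23.5 h at 37 C. Viability measured in the same wells by CellTiter-Fluor fluorescence after 30 min further at 37 C.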

[7] = qHTS assay to identify small molecule antagonists of the thyroid receptor (TR) signaling pathway (AID 743065); note: nearly all actives have a fitted effect of over 55% in size; note: potency is the fitted concentration of half-maximal effect; for activity, negative = inhibition: series mostly up to about 70 µM
In short: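 Antagonism measured as loss of luciferase signal in GH3 cells stably carrying a TRE-luciferase reporter, co-treated with compound and T3 (1 nM final) for 23.5 h at 37 C. Viability was read in the same well by CellTiter-Fluor.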

[8] = molecular target: Androgen receptor (Homo sapiens) (UniProt P10275); test: qHTS assay to identify small molecule agonists of the androgen receptor (AR) signaling pathway using the MDA cell line (AID 743040; note: nearly all actives have a fitted effect of over 20% in size)
Sequence of Androgen receptor (Homo sapiens) (P10275 whole entry, looked up): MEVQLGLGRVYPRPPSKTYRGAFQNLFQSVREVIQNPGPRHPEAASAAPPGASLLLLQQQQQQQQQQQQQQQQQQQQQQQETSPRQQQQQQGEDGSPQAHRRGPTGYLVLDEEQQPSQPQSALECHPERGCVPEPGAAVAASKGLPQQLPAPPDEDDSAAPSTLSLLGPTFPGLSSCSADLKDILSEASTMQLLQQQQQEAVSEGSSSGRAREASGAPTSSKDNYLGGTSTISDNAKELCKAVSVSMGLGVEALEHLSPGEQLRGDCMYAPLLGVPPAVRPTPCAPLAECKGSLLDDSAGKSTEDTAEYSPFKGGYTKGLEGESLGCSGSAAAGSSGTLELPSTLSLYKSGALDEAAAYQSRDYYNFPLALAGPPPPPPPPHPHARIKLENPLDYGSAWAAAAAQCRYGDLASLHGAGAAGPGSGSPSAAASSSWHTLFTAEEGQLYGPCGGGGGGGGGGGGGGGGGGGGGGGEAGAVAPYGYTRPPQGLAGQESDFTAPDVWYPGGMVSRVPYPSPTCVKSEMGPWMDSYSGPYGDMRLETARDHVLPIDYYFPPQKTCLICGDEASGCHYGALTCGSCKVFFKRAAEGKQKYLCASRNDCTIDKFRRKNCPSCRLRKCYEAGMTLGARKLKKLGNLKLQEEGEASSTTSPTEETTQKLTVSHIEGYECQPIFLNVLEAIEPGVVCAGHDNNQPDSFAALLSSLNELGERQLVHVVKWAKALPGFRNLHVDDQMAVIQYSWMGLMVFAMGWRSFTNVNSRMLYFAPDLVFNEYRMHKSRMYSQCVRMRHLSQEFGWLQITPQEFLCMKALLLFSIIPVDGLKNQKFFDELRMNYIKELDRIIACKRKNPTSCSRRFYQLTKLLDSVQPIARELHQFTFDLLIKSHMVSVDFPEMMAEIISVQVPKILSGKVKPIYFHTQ
In short: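 Cells plated, 5 h at 37C/0% CO2; compound or DMSO pinned; 16 h at 37C; ONE-Glo added; luminescence measured after 30 min at room temperature. Reporter line: MDA-kb2 with MMTV-luciferase responsive to AR and GR.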

[9] = molecular target: Androgen receptor (Homo sapiens) (UniProt P10275); test: qHTS assay to identify small molecule antagonists of the androgen receptor (AR) signaling pathway (AID 743035; active = well fitted inhibition curve with a large enough effect in the signal ratio in the repeat runs, not every such curve was filed as active; the % refers to the signal ratio)
In short: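 Using qHTS, AR-UAS-bla GripTite HEK293 cells received compound, then R1881, and were cultured 16 h at 37C/5% CO2 before a 2 h room-temperature LiveBLAzer B/G FRET substrate step and fluorescence measurement.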

[10] = qHTS assay for identifying genotoxic compounds that show differential cytotoxicity against isogenic chicken DT40 cell lines with known DNA damage response pathways - Rev3 mutant cell line (AID 743014); note: nearly all actives have a fitted effect of over 55% in size; note: potency is the fitted concentration of half-maximal effect
% is set by controls: 0 for no effect and ±100 for the full control effect.

COC(=O)c1cc(Cl)ccc1[N+](=O)[O-]
inactive: Potency [1] | Potency [2] | Potency [3] | Potency [4] | Potency [5] | Potency [6] | Potency [7]

OCCCO
inactive: Potency [1] | Potency [2] | Potency [4] | outcome [8] | Potency [7]

Cc1c(Nc2ncccc2C(=O)O)cccc1C(F)(F)F
inactive: Potency [1] | Potency [4] | Potency [5]
active: Potency [2] 12.7 µM | Potency [3] 11.4 µM | Potency [7] 2.85 µM

Cc1ccc2c(Cl)cc(Cl)c(O)c2n1
inactive: outcome [8]
active: Potency [1] 23.9 µM | Potency [2] 1.88 µM | Potency [3] 1.88 µM | Potency [5] 9.44 µM | Potency [6] 1.19 µM | Potency [7] 1.68 µM

O=[N+]([O-])c1ccc(Cl)cc1Cl
inactive: Potency [1] | Potency [2] | Potency [3] | Potency [4] | Potency [5] | Potency [6] | Potency [7]

O=[N+]([O-])c1cccc(I)c1
inactive: Potency [1] | Potency [2] | Potency [3] | Potency [4] | Potency [6] | Potency [7]

Nc1ccccc1Nc1ccccc1
inactive: Potency [4]
active: Potency [1] 55.1 µM | Potency [2] 19.4 µM | Potency [3] 15.4 µM | Potency [6] 15.4 µM | Potency [7] 12.2 µM

OCCOc1cccc(OCCO)c1
inactive: Potency [1] | Potency [2] | Potency [4] | Potency [5] | Potency [6] | Potency [7]

Cc1ccc(S(=O)(=O)NC(=O)NC2CCCC2)cc1
inactive: Potency [1] | Potency [2] | Potency [3] | Potency [6] | Potency [7]

CC(C(=O)O)c1ccc(/C=C2\CCCCC2=O)cc1 (configuration not stated)
inactive: Potency [1] | Potency [2] | Potency [3] | Potency [4] | Potency [5] | Potency [7]

Cc1cc(N)n(-c2ccccc2)n1
inactive: Potency [1] | Potency [2] | Potency [3] | Potency [4] | Potency [5] | Potency [6] | Potency [7]

CCOC(C)OCC
inactive: Potency [1] | Potency [2] | Potency [3] | Potency [4] | Potency [5] | Potency [6]

CC(=O)OCC(=O)[C@@]1(O)CC[C@H]2[C@@H]3CCC4=CC(=O)C=C[C@]4(C)[C@@]3(F)[C@@H](O)C[C@@]21C
inactive: Potency [1] | Potency [2] | Potency [3] | Potency [4] | Potency [5] | Potency [6] | Potency [7]

CC[C@H](NC(C)C)[C@H](O)c1ccc(O)c2[nH]c(=O)ccc12
inactive: Potency [1] | Potency [2] | Potency [3] | Potency [4] | Potency [9] | outcome [8] | Potency [5] | Potency [7]

O=C(Cl)c1cc(Cl)cc(Cl)c1
inactive: Potency [1] | Potency [2] | Potency [3] | Potency [4] | Potency [5] | Potency [6] | Potency [7]

O=C(O)c1ccc2cc(O)ccc2c1
inactive: Potency [1] | Potency [2] | Potency [3] | Potency [4] | Potency [6] | Potency [7]

CCCCOC(=O)CC#N
inactive: Potency [1] | Potency [2] | Potency [3] | Potency [4] | Potency [5] | Potency [6] | Potency [7]

CCc1cnc(C(=O)O)c(C(=O)O)c1
inactive: Potency [1] | Potency [2] | Potency [3] | Potency [4] | Potency [6] | Potency [7]

c1ccc(CN(Cc2ccccc2)Cc2ccccc2)cc1
inactive: Potency [1] | Potency [2] | Potency [3] | Potency [4] | Potency [5] | Potency [6] | Potency [7]

OCCc1ccncc1
inactive: Potency [1] | Potency [2] | Potency [3] | Potency [4] | Potency [5] | Potency [6] | Potency [7]

Cc1ccc(NC(=O)c2ccc(CN3CCN(C)CC3)cc2)cc1Nc1nccc(-c2cccnc2)n1
active: Potency [2] 15 µM | Potency [3] 13.3 µM | Potency [6] 21.1 µM | Potency [7] 26.6 µM
inactive: Potency [1] | Potency [4] | outcome [8] | Potency [5]

FC(F)(Cl)C(F)(Cl)Cl
inactive: Potency [1] | Potency [2] | Potency [4] | Potency [9] | outcome [8] | Potency [5] | Potency [6] | Potency [7]

C=CCCC
inactive: Potency [1] | Potency [2] | Potency [3] | Potency [4] | Potency [6] | Potency [7]

O=S(=O)(O)c1cc(Cl)c(Cl)cc1Cl
inactive: Potency [1] | Potency [2] | Potency [4] | outcome [8] | Potency [5] | Potency [6]

CCCCCCCCCCCCSC#N
inactive: Potency [1] | Potency [2] | Potency [3] | Potency [4] | Potency [5] | Potency [6]

O=C(OC1C[C@H]2CC[C@@H](C1)[N+]21CCCC1)C(O)(c1ccccc1)c1ccccc1 (some centres not stated)
inactive: Potency [1] | Potency [2] | Potency [3] | Potency [4] | outcome [8] | Potency [5] | Potency [6] | Potency [7]

O=C(O)CCc1nc2ccccc2[nH]1
inactive: Potency [1] | Potency [2] | Potency [3] | Potency [4] | Potency [5] | Potency [6] | Potency [7]

CCCC1CCOC(C)S1 (configuration not stated)
inactive: Potency [1] | Potency [2] | Potency [4] | Potency [9] | outcome [8] | Potency [5] | Potency [6] | Potency [7]

CCc1ccc2c(c1)C(=O)c1ccccc1C2=O
inactive: Potency [1] | Potency [2] | Potency [4] | Potency [6] | Potency [7]

CCOC(=O)CC(O)(CC(=O)OCC)C(=O)OCC
inactive: Potency [1] | Potency [2] | Potency [4] | Potency [7]

Clc1ccccc1-c1nc(-c2ccncc2)no1
inactive: Potency [1] | Potency [10] | Potency [4] | Potency [7]

Sc1nc(S)nc(S)n1
inactive: Potency [1] | Potency [10] | Potency [3] | Potency [4] | Potency [5] | Potency [6] | Potency [7]

O=c1c2ccccc2oc2ccccc12
inactive: Potency [1] | Potency [3] | Potency [4] | Potency [5] | Potency [7]
active: Potency [10] 61.1 µM

O=C(Cl)c1ccc(F)c(Cl)c1
inactive: Potency [1] | Potency [10] | Potency [4] | Potency [5] | Potency [6] | Potency [7]

C=CC(O)CCCCC (configuration not stated)
inactive: Potency [1] | Potency [10] | Potency [3] | Potency [4] | Potency [5] | Potency [6] | Potency [7]

CC(Cc1ccccc1)(NC(=O)CN)c1ccccc1 (configuration not stated)
inactive: Potency [1] | Potency [10] | Potency [4] | Potency [5]

O=C(c1ccc(Cl)cc1)c1ccc(Cl)cc1
inactive: Potency [1] | Potency [10] | Potency [3] | Potency [4] | Potency [9] | outcome [8] | Potency [5] | Potency [6] | Potency [7]

CCC(CC)C(=O)O
inactive: Potency [1] | Potency [10] | Potency [3] | Potency [4] | Potency [5] | Potency [6] | Potency [7]

COC(=O)/C=C/C(C)=C\C=C\C(C)=C\C=C\C=C(C)\C=C\C=C(C)\C=C\C(=O)O
inactive: Potency [1] | Potency [4] | Potency [9] | outcome [8] | Potency [6] | Potency [7]
active: Potency [10] 54.5 µM

Clc1nc2ccccc2nc1Cl
inactive: Potency [1] | Potency [2] | Potency [4] | Potency [5] | Potency [7]

CCCCCCCCCCCCCCCCCCCl
inactive: viability change, negative = cytotoxic [1] -4.59% [at 7.04 µM] | activity change, negative = cytotoxicity [2] 14.5% [at 8.52 µM] | activity change, negative = cytotoxicity [4] -8.37% [at 7.04 µM] | viability change, negative = cytotoxic [5] -1.19% [at 8.47 µM] | activity, negative = inhibition [7] 15% [at 8.44 µM]

CC(C)C/C=C(\C=O)c1ccccc1
inactive: Potency [1] | Potency [2] | Potency [4] | Potency [7]

CC(C)NC(=O)c1ccccc1N
inactive: Potency [1] | Potency [10] | Potency [3] | Potency [4] | Potency [5] | Potency [6] | Potency [7]

CCCCCCCCCCCCCCCCN
inactive: Potency [1] | Potency [2] | Potency [4] | Potency [5] | Potency [7]

CC(C)Oc1ccccc1O
inactive: Potency [1] | Potency [10] | Potency [4] | Potency [6] | Potency [7]

O=C(OCCCCCOC(=O)c1ccccc1)c1ccccc1
active: Potency [10] 61.1 µM
inactive: Potency [1] | Potency [4] | Potency [5] | Potency [6] | Potency [7]

CCOc1cc(OCC)c(C(C)=O)cc1OCC
active: Potency [10] 60 µM | Potency [6] 19 µM
inactive: Potency [1] | Potency [4] | Potency [9] | outcome [8] | Potency [5] | Potency [7]
